G9a inh = qHTS Assay for Inhibitors of Histone Lysine Methyltransferase G9a; G9a H3K9 monomethylation, AlphaScreen, 2 h; Potency, µM (top dose mostly 102 µM), for inactives: at the top dose activity, negative = inhibition, usual class: inhibitors; hit rate 8.8% among 350,000; note: % is set by controls: 0 for no effect and ±100 for the full control effect; nearly all actives have a fitted effect of over 75% in size
Target sequence (Q96KQ7 913-1193 limits assumed): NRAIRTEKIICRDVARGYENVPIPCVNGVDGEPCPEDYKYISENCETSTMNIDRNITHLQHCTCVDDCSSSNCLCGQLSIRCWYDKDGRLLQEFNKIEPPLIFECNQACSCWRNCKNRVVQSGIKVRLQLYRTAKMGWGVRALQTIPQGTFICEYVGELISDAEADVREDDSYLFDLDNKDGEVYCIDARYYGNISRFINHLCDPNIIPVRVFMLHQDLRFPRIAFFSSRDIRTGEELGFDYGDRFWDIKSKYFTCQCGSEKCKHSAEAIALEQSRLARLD
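AlphaScreen read-out: biotin-H3K9 peptide (500 nM) methylation by 20 nM enzyme with 20 uM SAM, 2 h at room temperature after 15 min compound preincubation; anti-monomethyl H3K9 antibody plus donor/acceptor beads, 10 min dark.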
HP1b binding inh = HTS for Inhibitors of HP1-beta Chromodomain Interactions with Methylated Histone Tails | Potency, µM (series often up to 114 µM), inactives show at the top dose activity change, negative = inhibition, usual class: inhibitors | Chromobox protein homolog 1 (Homo sapiens), P83916 | AlphaScreen HP1-beta / biotin-H3K9me3 peptide binding | hit rate 0.56% among 390,000 | AID 540317, 2011; note: nearly all actives have a fitted effect of over 70% in size
Target sequence (P83916 whole entry, looked up): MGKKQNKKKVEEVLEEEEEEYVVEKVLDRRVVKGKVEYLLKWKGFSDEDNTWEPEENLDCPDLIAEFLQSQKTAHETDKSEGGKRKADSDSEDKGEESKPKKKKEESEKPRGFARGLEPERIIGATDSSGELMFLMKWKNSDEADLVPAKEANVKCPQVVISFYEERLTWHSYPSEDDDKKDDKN
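Compound inhibition of the preformed complex between 50 nM HP1-beta and 50 nM biotinylated H3K9me3 peptide was read by AlphaScreen. Buffer was PBS pH 7.4 with 0.01% Tween-20. Incubations ran 30 min at room temperature, with 10 ug/mL donor/acceptor beads.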
JMJD2A Tudor = qHTS Assay for Inhibitors of JMJD2A-Tudor Domain; Lysine-specific demethylase 4A (Homo sapiens), O75164; AlphaScreen JMJD2A-Tudor / H3K4me3 peptide binding; Potency, µM (series often up to 114 µM), for the others: top-dose activity change, negative = inhibition, usual class: inhibitors; hit rate 4.4% among 390,000; note: % is set by controls: 0 for no effect and ±100 for the full control effect; nearly all actives have a fitted effect of over 50% in size
BAZ2B inh = qHTS Assay for Inhibitors of BAZ2B. Bromodomain adjacent to zinc finger domain protein 2B (Homo sapiens), Q9UIF8. AlphaScreen BAZ2B-H3K14Ac peptide displacement. Potency, µM (doses to about 114 µM), inactives show top-dose activity change, negative = inhibition, actives largely listed as inhibitors. hit rate 4.4% among 360,000. AID 504333, 2011; note: % is set by controls: 0 for no effect and ±100 for the full control effect; nearly all actives have a fitted effect of over 60% in size
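AlphaScreen displacement of biotin-H3(5-23)K14Ac peptide (50 nM final) from BAZ2B (50 nM final) in PBS pH 7.4, 0.01% Tween-20; complex preformed 30 min RT, then compounds (top 110 uM) 30 min RT, beads 20 min dark.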
Sfp inh = qHTS Assay for Inhibitors of Bacillus subtilis Sfp phosphopantetheinyl transferase (PPTase); hit rate 3.5% among 310,000; 4'-phosphopantetheinyl transferase ffp (Bacillus subtilis), Q9F4F7; Biochemical Sfp PPTase activity, qHTS; Potency, µM, for inactives: largest response in the series, negative = inhibition, most hits filed as inhibitors; AID 1490, 2009;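 note: the enzyme is Sfp with the accession as filed and its product quenches rhodamine fluorescence; 0% = enzyme reaction without inhibitor and -100% = no enzyme wells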
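With Hepes-Na pH 7.6 buffer containing 10 mM MgCl2, Sfp (15 nM) modified BHQ-2-YbbR (12.5 uM) using rhodamine-CoA (5 uM). Two reads 30 minutes apart at 525/598 nm yielded each well's rate.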
PLK1 PBD inh = qHTS for Inhibitors of PLK1-PDB (polo-like kinase 1 - polo-box domain): Primary Screen | Serine/threonine-protein kinase PLK1 (Homo sapiens), P53350 | Plk1 PBD binding of FITC phosphopeptide, fluorescence polarization | Potency, µM, for the others: max response, negative = inhibition, hits mostly inhibitors | hit rate 2.8% among 360,000 | AID 720504, 2013; note: series mostly up to about 57 µM; % is set by controls: 0 for no effect and ±100 for the full control effect; nearly all actives have a fitted effect of over 65% in size
* marks the source's active call; other numbers are inactive results; ? = inconclusive; . = no result given; [ ] = remark or other dose. A selection: hits, their analogues and other compounds. The true share with any hit is near 12%. Calls come from the whole dose curve; as a rule, active = well fitted curve in the direction sought with a large enough effect; inconclusive = small, poorly fitted or top-dose-only effect, or another doubt; inactive = no such curve, though single readings can be large; an effect the other way counts as inactive or inconclusive. Potency is the fitted concentration of half-maximal effect.

SMILES | G9a inh | HP1b binding inh | JMJD2A Tudor | BAZ2B inh | Sfp inh | PLK1 PBD inh
CCOC(=O)N1CCN(C(=O)CN(c2ccc(C)cc2C)S(=O)(=O)c2ccccc2)CC1 | 15%[59 µM] | 14% | -18% | 2% | . | .
N#C/C(=C\c1cccs1)C(=O)NCc1ccccc1 | 23%[59 µM] | 11% | 40µM* | 3% | 8% | 3.4µM*
CC1CCN(C(=O)C2c3ccccc3C(=O)N3CCc4ccccc4C23)CC1 (centres undefined) | -33% | 21% | ? | 0% | -2% | -8%
COc1ccc(-c2ccoc2)cc1C1C2C=CCC(C)C2C(=O)N1Cc1ccccc1 (centres undefined) | . | 4% | ? | . | -15% | .
Cc1cc(C)c(OCC(=O)Nc2nc(-c3ccccn3)cs2)c(C)c1 | 45µM* | 15% | -21% | 50µM* | -3% | -18%
CN1CCN(S(=O)(=O)c2cccc(C(=O)Oc3cccc(C#N)c3)c2)CC1 | ? | 23% | -17% | 9% | . | -20%
COc1cccc(C=O)c1OCCCOc1cccc2cccnc12 | . | 40% | -6% | -17% | -6% | -5%
Cc1ccc2[nH]c(=O)c3cc(C(=O)NC(C)C)sc3c2c1 | -5% | 36%[57 µM] | 32µM* | -17% | -1% | ?
CC(C)Nc1ccc(Nc2ccnc3cc4ccccc4cc23)cc1 | 8.9µM* | 25µM* | 11µM* | 16µM* | -19% | 2%
CCn1c(-c2ccco2)n[nH]c1=S | 3.5µM* | -22% | -2%[11.4 µM] | 3% | -13% | -28%
C[C@@H]1CN([C@@H](C)CO)C(=O)c2cc(NC(=O)Nc3ccccc3)ccc2O[C@H]1CN(C)C(=O)Nc1cccc2ccccc12 | . | 24% | -14% | . | . | -3%
COc1ccccc1CN1CCCCC1C(=O)O (centres undefined) | -25% | 57% | 35µM* | -9% | 16% | 2%
C=Cn1cc[n+](CC(=O)c2cc(C(C)(C)C)c(O)c(C(C)(C)C)c2)c1 | . | 41% | -7% | -2% | 6% | -3%
NC(=O)C1=C(c2ccccc2)c2ccccc2C1=O | . | 2%[57 µM] | -13% | . | . | 4.2µM*
Cc1ccc(SCC(=O)N/N=C/c2ccco2)cc1 | 17% | 5% | -7% | -18% | 14% | 1%
CCOC(=O)NC(=O)CSc1nc2ccccc2[nH]1 | 56µM* | 48% | -1% | ? | 17% | -1%
CC1(C)CC(NC(=O)c2ccccc2NS(=O)(=O)c2ccc(Br)cc2)CC(C)(C)N1 | . | 23% | -16% | . | . | -4%
CSCCC(NC(=O)c1ccccc1Cl)C(=O)N1CC(C)OC(C)C1 (centres undefined) | 9%[59 µM] | 25% | -10% | 9% | . | 0%
COc1ccccc1CNS(=O)(=O)c1cc(CN2C(=O)c3cccnc3C2=O)ccc1OC | -5% | 44% | 28% | 56µM* | 4% | 3%
COc1ccc(NC(=O)c2ccc(-c3nc(CSc4ccccc4)c(C)o3)cc2)c(OC)c1 | ? | 41% | -17% | -20% | . | .
O=C1Nc2cc(C(=O)NCCN3CCCCCC3)ccc2S/C1=C\c1ccccc1 | 45µM* | -13% | ? | ? | 40µM* | -8%
O=C(NCc1ccc2c(c1)OCO2)c1cc([N+](=O)[O-])ccc1N1CCCCC1 | 45µM* | -2% | -32% | -9% | 5% | 4%
O=C(NC(=S)NNC(=O)c1ccccc1O)c1ccc(F)cc1 | 4% | 9% | 56µM* | ? | 18% | -27%
O=C1CSC(=S)N1/N=C/C=C/c1ccccc1 | 40µM* | ? | ? | ? | -8% | ?
COc1ccccc1N1CCN(CC(O)COc2cc(C)cc(C)c2)CC1 (centres undefined) | ? | 15% | 79µM* | ? | . | .
SMILES | G9a inh | HP1b binding inh | JMJD2A Tudor | BAZ2B inh | Sfp inh | PLK1 PBD inh
O=C(Nc1ccc(Cl)cc1)Nc1ccc(N2CCOCC2)cc1 | -49%[12.7 µM] | 33% | -6% | 8% | 9% | -7%
COC(=O)c1ccc2c(=O)[nH]c(COC(=O)c3[nH]c(C)c(C(C)=O)c3C)nc2c1 | . | -26% | -29% | . | . | -5%
CN(C)CCN1C(=O)C(=O)/C(=C(/O)c2ccc(F)cc2)C1c1ccccc1F (centres undefined) | 79µM* | 14% | -21% | -35% | -4% | -7%
O=C(NNS(=O)(=O)c1ccc2ccccc2c1)c1cc(-c2ccccn2)nc2ccccc12 | 79µM* | -10% | -33% | 9% | -13% | ?
CCc1ccccc1NC(=O)CSc1nnc(-c2cc(C)[nH]n2)n1N | 8% | 31% | -5% | -4% | 8% | -13%
CC(C)c1ccc(NC(c2nnc(-c3ccccc3)o2)c2ccc(F)cc2Cl)cc1 (centres undefined) | 10%[59 µM] | -5% | -11% | -14% | . | .
COc1ccc(CNC(=O)C2(C)Cc3c(-c4ccc(N(C)C)cc4)ccnc3O2)cc1OC (centres undefined) | . | . | . | . | . | -4%
Cc1ccc(OCC(=O)Nc2ccc3nc(SCC(=O)N4CCOCC4)sc3c2)cc1 | 10%[59 µM] | 49% | -5% | -10% | . | .
CC1CCCC(C)N1C(=O)COC(=O)/C=C/c1ccc(Br)o1 (centres undefined) | . | ? | 20µM* | . | . | ?
CC(C)(C)C(=O)[C@@H]1[C@@H]2C(=O)N(Cc3ccccc3)C(=O)[C@@H]2[C@H]2c3ccccc3C=CN12 | 10µM* | . | . | -27% | -7% | .
O=C1Nc2ccc(S(=O)(=O)Nc3ccccc3O)c3cccc1c23 | 13µM* | 19% | -22% | -26% | . | .
COc1ccc(NC(=O)CN2CCN(CC(=O)Nc3ccccc3Cl)CC2)cc1Cl | . | 9% | -5%[57.1 µM] | -12% | -4% | -5%
CCCCCCNC(=O)N[C@@H](C(=O)NCCC[C@H]1CN2C(=NC[C@@H]2Cc2ccccc2)N1CCc1cccc(OC)c1)C(C)C | ? | ? | 5µM* | 25µM* | 3.5µM* | 1.5µM*
O=C(Nc1ccc2snnc2c1)Nc1cccc2ccccc12 | 50µM* | -20% | -3%[11.4 µM] | -5% | -28% | 30µM*
